# Experimental data from PubChem BioAssay (EPA / NIEHS).
# Inconclusive results are not listed. Activity calls are given as the source filed them. How the source made its calls, unless noted: active means hit-call score of the fitted dose curve at least 0.9, where 1 is the maximum; inconclusive means response in the unintended direction; inactive means score below 0.9.
# Tests used:
# [1] = molecular target: Nucleoli Translocation, AR (gene 367) (UniProt P10275); assay: UPITT_HCI_U2OS_AR_TIF2_Nucleoli_Antagonist: University of Pittsburgh U2OS Androgen Receptor-Transcriptional Intermediary Factor 2 (AR-TIF2) Antagonism High Content Imaging Assay for Nucleoli Translocation (AID 2283997)
# Outline: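 U2OS cells co-expressing red-fluorescent-tagged human AR and green-fluorescent-tagged TIF2, imaged by high-content microscopy for nucleolar red fluorescence. Antagonist mode against DHT; primary screen at 20 uM final (0.2% DMSO).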
# [2] = molecular target: Nucleoli Translocation, AR (gene 367) (UniProt P10275); assay: UPITT_HCI_U2OS_AR_TIF2_Nucleoli_Agonist: University of Pittsburgh U2OS Androgen Receptor-Transcriptional Intermediary Factor 2 (AR-TIF2) Agonism High Content Imaging Assay for Nucleoli Translocation (AID 2283998)
# Outline: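 Red-tagged human androgen receptor co-expressed with GFP-tagged TIF2 serves as the binding reporter. Primary testing used 20 uM final (0.2% DMSO); follow-up dose response covered 0.195 to 50 uM final (0.5% DMSO).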
# [3] = molecular target: Ratio of Nucleoli Translocation and Cytoplasm, AR (gene 367) (UniProt P10275); assay: UPITT_HCI_U2OS_AR_TIF2_Nucleoli_Cytoplasm_Ratio_Antagonist: University of Pittsburgh U2OS Androgen Receptor-Transcriptional Intermediary Factor 2 (AR-TIF2) Antagonism High Content Imaging Assay for Ratio of Nucleoli Translocation and Cytoplasm (AID 2283999);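 further: antagonists lower the DHT-driven ratio of nucleolar to cytoplasmic red signal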
# Outline: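 U2OS cells co-expressing RFP-tagged human AR and GFP-tagged TIF2, antagonist mode with DHT as baseline. Nucleolar-to-cytoplasmic red fluorescence ratio imaged by high-content microscopy; final compound 20 uM (0.2% DMSO) primary, 0.195–50 uM (0.5% DMSO) concentration-response.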
# [4] = molecular target: Ratio of Nucleoli Translocation and Cytoplasm, AR (gene 367) (UniProt P10275); assay: UPITT_HCI_U2OS_AR_TIF2_Nucleoli_Cytoplasm_Ratio_Agonist: University of Pittsburgh U2OS Androgen Receptor-Transcriptional Intermediary Factor 2 (AR-TIF2) Agonism High Content Imaging Assay for Ratio of Nucleoli Translocation and Cytoplasm (AID 2284000);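 further: hits raise the red nucleolar to cytoplasm ratio above vehicle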
# Outline: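 U2OS cells expressing RFP-tagged human AR and GFP-tagged TIF2; high-content imaging ratio of nucleolar to cytoplasmic red fluorescence, fitted as gain of signal vs DMSO. Single point at 20 uM final (0.2% DMSO); concentration-response 0.195-50 uM final (0.5% DMSO).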
# [5] = CCTE_Padilla_ZF_Score.General: CCTE's 144 Hour Post-fertilization zebrafish Assay Score for General Malformation, Padilla Lab (AID 2284411; active means hit-call score of the fitted dose curve at least 0.9, where 1 is the maximum; inactive means score below 0.9)
# Outline: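 Wild-type zebrafish embryos were plated singly at 6-8 hpf in 10% Hanks' and exposed in sealed wells at 26C until rinsed on 5 dpf. At 6 dpf two blinded assessors scored mortality, hatching and malformations by stereomicroscopy; gain-of-signal versus DMSO.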
# [6] = molecular target: Androgen Receptor/SRC-1 Co-activator, AR (gene 367) (UniProt P10275); assay: OT_AR_ARSRC1_0960: Odyssey Thera (OT) 16-hour HEK293T Protein-Complementation Assay for Androgen Receptor/SRC-1 Co-activator (AID 2283353);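 further: actives raise the signal above DMSO so potency reflects increased AR and SRC-1 complex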
# Outline: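 HEK293T cells stably expressing AR and SRC-1 fused to Venus YFP fragments, imaged 16 h after dosing. Nuclear/cytoplasmic fluorescence ratio at 488 nm from at least 400 cells per image; gain of signal relative to DMSO.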
# [7] = molecular target: Androgen Receptor/SRC-1 Co-activator, AR (gene 367) (UniProt P10275); assay: OT_AR_ARSRC1_0480: Odyssey Thera (OT) 8-hour HEK293T Protein-Complementation Assay for Androgen Receptor/SRC-1 Co-activator (AID 2283354);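 further: hits raise the complementation signal above DMSO so AC50 marks enhancers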
# Outline: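 HEK293T cells stably expressing AR and SRC-1 fused to Venus YFP fragments, imaged 8 h after dosing. Complementation fluorescence scored as nuclear/cytoplasmic ratio at 488 nm in at least 400 cells per image; gain fitted versus DMSO.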
# [8] = molecular target: Agonist Androgen Response Element (ARE), AR (gene 367) (UniProt P10275); assay: OT_AR_ARELUC_AG_1440: Odyssey Thera (OT) 24-hour CHO-K1 Luciferase Assay for Agonist Androgen Response Element (ARE) (AID 2283379)
# Outline: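 CHO-K1 cells carrying an ARE-driven luciferase reporter were exposed to compounds for 24 h. Luminescence was then read after adding a D-luciferin/ATP mix, and activity was scored as a gain in signal over DMSO vehicle.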
# [9] = CEETOX_H295R_OHPREG: CeeTox H295R High-throughput Steroidogenesis Assay for OH-Pregnenolone (OHPREG) (AID 2283434; active means hit-call score of the fitted dose curve at least 0.9, where 1 is the maximum; inactive means score below 0.9); details: actives raise or lower the signal
# Outline: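 H295R cells pre-stimulated 48 h with 10 uM forskolin, then exposed 48 h to chemical in 0.1% DMSO. 17alpha-hydroxypregnenolone in medium quantified by MTBE extraction and HPLC-MS/MS; bidirectional fit versus DMSO, viability checked by MTT.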
# [10] = CEETOX_H295R_OHPROG: CeeTox H295R High-throughput Steroidogenesis Assay for OH-Progesterone (OHPROG) (AID 2283435; active means hit-call score of the fitted dose curve at least 0.9, where 1 is the maximum; inactive means score below 0.9;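 on AC50: human adrenal H295R cells primed 48 h with 10 µM forskolin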); details: actives raise or lower the signal
# Outline: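 H295R adrenal cells prestimulated 48 h with 10 uM forskolin, then exposed 48 h to chemical (0.1% DMSO final). 17alpha-hydroxyprogesterone in medium quantified by HPLC-MS/MS; bidirectional fit versus DMSO, with MTT viability measured in the same wells.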
# [11] = system: Sodium/Iodide Symporter (NIS), SLC5A5 (gene 6528); assay: CPHEA_Stoker_NIS_Inhibition_RAIU: CPHEA's Radioactive Iodide Uptake (RAIU) Assay for Sodium/Iodide Symporter (NIS) Inhibition, Stoker and Laws Labs (AID 2283841)
# Outline: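 Test chemicals, six concentrations from 0.001 to 100uM in 0.5% DMSO, were co-incubated with carrier-free 125I (final 329pM) on hNIS-HEK293T-EPA monolayers in pH 7.4 HEPES-buffered HBSS. Plates stood 2 hours at room temperature, then were washed cold and counted.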
# [12] = molecular target: Bile acid receptor (Homo sapiens) (UniProt Q96RI1); assay: OT_FXR_FXRSRC1_0480: Odyssey Thera (OT) 8-hour HEK293T Protein-Complementation Assay for Farnesoid X receptor/SRC-1 Co-activator (AID 2283383)
# Outline: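 HEK293T protein-fragment complementation assay: FXR and SRC-1 coactivator are fused to reporter fragments, and their interaction restores a fluorescent reporter. Readout was taken 8 h after dosing, with gain of signal fit relative to DMSO.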
# [13] = molecular target: human Ephrin type-A Receptor 1 (EphA1), EPHA1 (gene 2041) (UniProt P21709); assay: NVS_ENZ_hEphA1: NovaScreen (NVS) Enzymatic Assay for human Ephrin type-A Receptor 1 (EphA1) (AID 2283158);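 further: activity is signal loss versus DMSO meaning EphA1 kinase inhibition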
# Outline: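 Biochemical kinase assay run cell-free; 1 h incubation; readout is fluorescence with mobility-shift separation of product. Concentration-response up to 50 uM for actives from a 25 uM screen.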
# [14] = molecular target: human Phosphodiesterase 10 (PDE10), PDE10A (gene 10846) (UniProt Q9Y233); assay: NVS_ENZ_hPDE10: NovaScreen (NVS) Enzymatic Assay for human Phosphodiesterase 10 (PDE10) (AID 2283195)
# Outline: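 Recombinant human PDE10 with fluorescent substrate, 1 h, product separated by electrophoretic mobility shift. Loss of enzyme activity fitted against DMSO; initial screen 25 uM in duplicate, actives run to 50 uM maximum.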
# [15] = CCTE_Deisenroth_AIME_384WELL_CTox_Active: Cytotoxicity Assessment (CTOX) in CCTE's 384-well Estrogen Receptor Transactivation Assay with AIME metabolic competence (metabolism positive), Deisenroth Lab (AID 2284037);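 further: chemicals first conditioned 2 h by alginate-bound induced rat liver S9 before cells; activity means signal loss indicating cell death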
# Outline: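 Chemicals pre-incubated 2 hours with alginate-immobilised phenobarbital/beta-naphthoflavone-induced male Sprague Dawley rat liver S9, then conditioned medium applied 24 hour to VM7Luc4E2 cells. Viability by fluorogenic protease substrate; 10-point series 0.002 - 200 uM.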
# [16] = molecular target: human Matrix Metalloproteinase-9 (MMP9), MMP9 (gene 4318) (UniProt P14780); assay: NVS_ENZ_hMMP9: NovaScreen (NVS) Enzymatic Assay for human Matrix Metalloproteinase-9 (MMP9) (AID 2283190);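 further: cell-free recombinant MMP9 protease activity read by fluorescent substrate signal; active means inhibition seen as loss of fluorescence signal versus DMSO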
# Outline: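 Screening concentration 25 uM, duplicate wells, then dose series for confirmation. Cell-free enzymatic reaction measured by fluorescence intensity 1 h post-dosing; decreased signal versus DMSO taken as activity.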
# [17] = molecular target: bovine Estrogen Receptor (ER), ESR1 (gene 407238) (UniProt P49884); assay: NVS_NR_bER: NovaScreen (NVS) Nuclear Receptor Binding Assay for bovine Estrogen Receptor (ER) (AID 2283345);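 further: actives lower the bound radioligand count which means they displace the ER ligand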
# Outline: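 Bovine uterine membranes; tritiated or iodinated radioligand; competitive displacement; 18 h; scintillation read; DMSO negative control; 25 uM duplicates, then concentration series for actives.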
# [18] = molecular target: human Phosphoinositide 3-kinase alpha (PI3Ka), PIK3CA (gene 5290) (UniProt P42336); assay: NVS_ENZ_hPI3Ka: NovaScreen (NVS) Enzymatic Assay for human Phosphoinositide 3-kinase alpha (PI3Ka) (AID 2283196)
# Outline: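 Duplicate single-point screen (25 uM), then singleton dose-response (max 50 uM) for compounds meeting the threshold. Cell-free kinase reaction, 1 h; fluorescent mobility-shift readout.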
# [19] = molecular target: Estrogen receptor (Homo sapiens) (UniProt P03372); assay: NVS_NR_hER: NovaScreen (NVS) Nuclear Receptor Binding Assay for human Estrogen Receptor (ER) (AID 2283348)
# Outline: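 Radioligand competitive displacement binding to estrogen receptor from MCF7 extract, cell-free; 18 h after dosing, scintillation read-out. Primary screen in duplicate at 25 uM; actives followed up in concentration series; loss of signal vs DMSO.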
# [20] = CCTE_Deisenroth_AIME_384WELL_CTox_Inactive: Cytotoxicity Assessment (CTOX) in CCTE's 384-well Estrogen Receptor Transactivation Assay without AIME metabolic competence (metabolism negative), Deisenroth Lab (AID 2284039);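 further: cell viability via live-cell protease substrate cleaved to fluorescent probe; cells exposed 24 h to medium preincubated 2 h with alginate-water beads without S9; loss of fluorescence signal means loss of viability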
# Outline: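 Fluorescence from a live-cell protease substrate, read after 24 h in VM7Luc4E2 cells, indicated viability. Test medium came from a 2 h AIME step without hepatic S9 (alginate-water microspheres); concentrations spanned 0.002 - 200 uM, single technical replicate per run.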
# Sequence of Bile acid receptor (Homo sapiens) (Q96RI1 whole entry, looked up, the tested form may be a part): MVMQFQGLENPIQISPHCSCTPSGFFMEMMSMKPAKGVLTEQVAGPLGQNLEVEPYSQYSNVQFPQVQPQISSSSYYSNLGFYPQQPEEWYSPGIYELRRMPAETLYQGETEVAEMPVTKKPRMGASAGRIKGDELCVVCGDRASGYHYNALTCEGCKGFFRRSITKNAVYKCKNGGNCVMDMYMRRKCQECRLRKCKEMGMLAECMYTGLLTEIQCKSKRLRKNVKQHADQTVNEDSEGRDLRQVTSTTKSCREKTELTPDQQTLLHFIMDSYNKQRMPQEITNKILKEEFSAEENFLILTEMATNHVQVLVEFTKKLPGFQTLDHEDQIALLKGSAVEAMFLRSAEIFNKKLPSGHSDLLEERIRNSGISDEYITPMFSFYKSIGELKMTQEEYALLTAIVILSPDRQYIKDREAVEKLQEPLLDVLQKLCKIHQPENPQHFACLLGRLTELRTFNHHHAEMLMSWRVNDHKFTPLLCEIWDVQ
# Sequence of human Ephrin type-A Receptor 1 (EphA1), EPHA1 (gene 2041) (P21709 whole entry, looked up): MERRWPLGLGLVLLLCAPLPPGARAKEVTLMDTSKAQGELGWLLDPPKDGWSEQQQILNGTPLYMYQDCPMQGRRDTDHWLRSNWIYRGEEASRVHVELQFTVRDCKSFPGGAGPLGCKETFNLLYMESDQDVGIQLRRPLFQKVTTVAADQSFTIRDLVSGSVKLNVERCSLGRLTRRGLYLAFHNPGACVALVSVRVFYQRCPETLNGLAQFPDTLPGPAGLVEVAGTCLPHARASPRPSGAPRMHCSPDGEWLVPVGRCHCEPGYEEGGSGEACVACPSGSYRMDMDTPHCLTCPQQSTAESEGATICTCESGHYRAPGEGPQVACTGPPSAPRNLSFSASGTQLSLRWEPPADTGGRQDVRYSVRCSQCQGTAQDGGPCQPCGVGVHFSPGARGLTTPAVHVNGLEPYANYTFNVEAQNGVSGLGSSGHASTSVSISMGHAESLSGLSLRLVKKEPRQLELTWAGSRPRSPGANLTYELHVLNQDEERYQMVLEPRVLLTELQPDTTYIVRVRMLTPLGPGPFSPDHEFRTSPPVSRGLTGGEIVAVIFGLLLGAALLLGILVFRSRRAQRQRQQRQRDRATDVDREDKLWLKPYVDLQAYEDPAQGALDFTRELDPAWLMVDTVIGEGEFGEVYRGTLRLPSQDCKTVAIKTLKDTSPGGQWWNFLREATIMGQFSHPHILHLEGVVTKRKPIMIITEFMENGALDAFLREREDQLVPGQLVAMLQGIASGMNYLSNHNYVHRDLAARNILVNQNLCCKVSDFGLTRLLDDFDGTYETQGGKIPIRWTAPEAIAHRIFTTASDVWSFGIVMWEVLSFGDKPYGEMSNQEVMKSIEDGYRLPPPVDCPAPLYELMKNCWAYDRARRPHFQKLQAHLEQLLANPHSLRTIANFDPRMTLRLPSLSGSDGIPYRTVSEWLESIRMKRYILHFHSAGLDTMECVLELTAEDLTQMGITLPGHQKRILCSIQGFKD
# Sequence of bovine Estrogen Receptor (ER), ESR1 (gene 407238) (P49884 whole entry, looked up): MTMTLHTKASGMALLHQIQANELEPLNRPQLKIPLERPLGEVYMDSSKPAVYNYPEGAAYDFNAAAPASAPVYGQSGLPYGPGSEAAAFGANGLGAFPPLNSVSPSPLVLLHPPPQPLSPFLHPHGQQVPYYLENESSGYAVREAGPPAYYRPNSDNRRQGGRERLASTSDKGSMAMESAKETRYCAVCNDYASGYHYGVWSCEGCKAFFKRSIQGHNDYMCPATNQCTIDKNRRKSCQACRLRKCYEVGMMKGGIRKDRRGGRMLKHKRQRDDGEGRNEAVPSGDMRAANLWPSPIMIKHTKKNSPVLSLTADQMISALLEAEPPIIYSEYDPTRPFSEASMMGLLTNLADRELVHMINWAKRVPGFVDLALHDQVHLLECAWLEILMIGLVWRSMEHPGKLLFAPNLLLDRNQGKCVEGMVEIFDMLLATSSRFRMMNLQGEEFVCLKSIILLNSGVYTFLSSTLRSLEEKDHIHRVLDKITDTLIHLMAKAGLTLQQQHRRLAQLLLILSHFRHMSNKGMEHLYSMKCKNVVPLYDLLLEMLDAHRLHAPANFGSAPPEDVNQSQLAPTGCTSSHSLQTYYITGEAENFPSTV
# Sequence of Ratio of Nucleoli Translocation and Cytoplasm, AR (gene 367) (P10275 whole entry, looked up): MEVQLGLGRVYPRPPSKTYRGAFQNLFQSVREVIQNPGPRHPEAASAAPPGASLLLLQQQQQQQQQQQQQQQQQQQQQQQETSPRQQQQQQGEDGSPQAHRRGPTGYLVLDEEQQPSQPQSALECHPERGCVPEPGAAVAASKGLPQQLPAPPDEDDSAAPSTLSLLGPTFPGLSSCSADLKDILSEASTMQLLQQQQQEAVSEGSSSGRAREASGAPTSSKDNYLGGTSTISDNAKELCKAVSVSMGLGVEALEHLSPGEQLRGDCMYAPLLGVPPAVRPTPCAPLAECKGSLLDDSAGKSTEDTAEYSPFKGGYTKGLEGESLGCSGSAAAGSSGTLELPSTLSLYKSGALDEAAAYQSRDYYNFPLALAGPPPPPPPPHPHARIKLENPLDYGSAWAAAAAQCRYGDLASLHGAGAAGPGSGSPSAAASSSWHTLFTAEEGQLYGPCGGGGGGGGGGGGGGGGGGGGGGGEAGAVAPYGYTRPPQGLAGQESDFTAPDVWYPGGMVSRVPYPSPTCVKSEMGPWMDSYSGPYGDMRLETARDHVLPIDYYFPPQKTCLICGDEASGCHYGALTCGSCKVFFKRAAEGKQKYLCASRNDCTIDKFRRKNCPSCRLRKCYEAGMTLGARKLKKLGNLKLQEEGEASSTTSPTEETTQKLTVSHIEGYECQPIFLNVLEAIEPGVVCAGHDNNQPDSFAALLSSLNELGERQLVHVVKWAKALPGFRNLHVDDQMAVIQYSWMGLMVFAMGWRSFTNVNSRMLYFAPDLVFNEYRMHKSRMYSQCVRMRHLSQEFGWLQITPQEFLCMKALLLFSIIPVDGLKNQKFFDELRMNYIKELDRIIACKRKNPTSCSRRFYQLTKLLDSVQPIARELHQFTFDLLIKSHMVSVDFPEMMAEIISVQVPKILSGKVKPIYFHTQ
# Sequence of Nucleoli Translocation, AR (gene 367) (P10275 whole entry, looked up): as above
# Sequence of Androgen Receptor/SRC-1 Co-activator, AR (gene 367) (P10275 whole entry, looked up, the tested form may be a part): as the sequence (P10275 whole entry, looked up) above
# Sequence of Agonist Androgen Response Element (ARE), AR (gene 367) (P10275 whole entry, looked up): as above
# Sequence of human Matrix Metalloproteinase-9 (MMP9), MMP9 (gene 4318) (P14780 whole entry, looked up): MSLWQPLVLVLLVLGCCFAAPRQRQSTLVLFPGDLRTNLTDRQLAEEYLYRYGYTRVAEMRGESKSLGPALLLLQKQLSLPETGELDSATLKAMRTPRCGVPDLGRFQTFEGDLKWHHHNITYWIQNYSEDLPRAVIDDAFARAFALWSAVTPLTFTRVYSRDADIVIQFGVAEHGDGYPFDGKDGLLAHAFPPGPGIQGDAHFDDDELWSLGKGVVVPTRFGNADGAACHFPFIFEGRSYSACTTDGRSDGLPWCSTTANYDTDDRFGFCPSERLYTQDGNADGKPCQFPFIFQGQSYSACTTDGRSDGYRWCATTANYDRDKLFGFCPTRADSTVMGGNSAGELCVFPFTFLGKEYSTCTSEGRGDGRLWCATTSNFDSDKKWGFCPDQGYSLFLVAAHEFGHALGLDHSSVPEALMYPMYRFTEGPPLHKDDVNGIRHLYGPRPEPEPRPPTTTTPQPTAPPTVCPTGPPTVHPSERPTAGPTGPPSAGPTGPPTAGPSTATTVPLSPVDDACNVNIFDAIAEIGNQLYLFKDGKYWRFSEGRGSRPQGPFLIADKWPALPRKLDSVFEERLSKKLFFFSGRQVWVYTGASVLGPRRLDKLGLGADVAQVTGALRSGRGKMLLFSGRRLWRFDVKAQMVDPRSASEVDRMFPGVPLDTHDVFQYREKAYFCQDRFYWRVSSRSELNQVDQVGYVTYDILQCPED
# Sequence of Estrogen receptor (Homo sapiens) (P03372 whole entry, looked up): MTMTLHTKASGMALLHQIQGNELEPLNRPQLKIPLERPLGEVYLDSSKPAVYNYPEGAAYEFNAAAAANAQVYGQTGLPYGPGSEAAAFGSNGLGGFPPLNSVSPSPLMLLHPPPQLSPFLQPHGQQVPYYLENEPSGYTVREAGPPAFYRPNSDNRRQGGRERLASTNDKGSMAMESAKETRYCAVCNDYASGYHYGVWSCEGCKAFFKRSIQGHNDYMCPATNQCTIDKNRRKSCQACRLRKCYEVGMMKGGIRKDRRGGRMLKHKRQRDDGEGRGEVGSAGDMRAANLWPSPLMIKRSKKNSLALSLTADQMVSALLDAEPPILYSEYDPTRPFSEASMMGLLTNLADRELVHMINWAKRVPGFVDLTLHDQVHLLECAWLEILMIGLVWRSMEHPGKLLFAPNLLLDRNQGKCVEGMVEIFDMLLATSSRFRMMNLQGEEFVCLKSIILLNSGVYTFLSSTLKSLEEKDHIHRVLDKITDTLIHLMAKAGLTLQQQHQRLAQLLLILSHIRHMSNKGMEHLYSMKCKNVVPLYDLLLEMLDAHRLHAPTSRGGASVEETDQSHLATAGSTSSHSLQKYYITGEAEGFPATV
compound,measurement,setting,value
C=COCCCl,outcome,[1],inactive
same,outcome,[2],inactive
same,outcome,[3],inactive
same,outcome,[4],inactive
same,outcome,[5],inactive
O=CNC(N1CCN(C(NC=O)C(Cl)(Cl)Cl)CC1)C(Cl)(Cl)Cl (configuration not stated),outcome,[6],inactive
same,outcome,[7],inactive
same,outcome,[8],inactive
same,outcome,[9],inactive
same,outcome,[10],inactive
same,outcome,[11],inactive
same,outcome,[1],inactive
same,outcome,[2],inactive
same,outcome,[3],inactive
same,outcome,[4],inactive
COc1cc(OC)nc(Oc2cccc(Oc3nc(OC)cc(OC)n3)c2C(=O)O)n1,outcome,[6],inactive
same,outcome,[7],inactive
same,outcome,[8],inactive
same,outcome,[12],inactive
same,outcome,[1],inactive
same,outcome,[3],inactive
Cc1ncc(C[n+]2csc(CCO)c2C)c(N)n1,outcome,[13],inactive
same,outcome,[14],inactive
CNC(=N[N+](=O)[O-])NCC1CCOC1 (configuration not stated),outcome,[15],inactive
CC(Cc1ccc(C(C)(C)C)cc1)CN1C[C@@H](C)O[C@@H](C)C1 (some centres not stated),AC50,[12],11.3 µM (active)
same,AC50,[9],0.0454 µM (active)
same,AC50,[10],0.316 µM (active)
same,outcome,[11],inactive
CC(C)CCCCCCCOC(=O)c1ccccc1C(=O)OCCCCCCCC(C)C,AC50,[16],10.9 µM (active)
same,outcome,[5],inactive
O=P(O)(Oc1ccccc1)Oc1ccccc1,outcome,[11],inactive
CC(C)(C)C(O)C(Oc1ccc(-c2ccccc2)cc1)n1cncn1 (configuration not stated),outcome,[9],inactive
same,AC50,[10],0.0566 µM (active)
C[C@]12CCC(=O)C(O)=C1CC[C@@H]1[C@@H]2CC[C@]2(C)C(=O)CC[C@@H]12,outcome,[17],inactive
Nc1ccc(-c2ccc(N)c(N)c2)cc1N,AC50,[14],6.79 µM (active)
same,outcome,[18],inactive
CCCCOP(=O)(O)OCCCC,outcome,[19],inactive
O=C1C(Cl)=C(Cl)C(=O)C(Cl)=C1Cl,outcome,[13],inactive
same,outcome,[17],inactive
same,outcome,[19],inactive
same,outcome,[5],inactive
CC(C)(C)C(=O)CCl,outcome,[13],inactive
COc1cc(OC)c(OC)cc1C=O,outcome,[17],inactive
same,outcome,[19],inactive
O=C1C=CC(=O)C=C1,outcome,[5],inactive
O=S(=O)(c1ccccc1)c1ccccc1,outcome,[5],inactive
Nc1ccc(Cl)c(Cl)c1,outcome,[9],inactive
same,AC50,[10],33.3 µM (active)
same,outcome,[15],inactive
same,outcome,[20],inactive
S=c1[nH]c2ccccc2[nH]1,outcome,[14],inactive
CCCCCCCCCCCCCCCC[N+](C)(C)C,AC50,[11],10.2 µM (active)
same,outcome,[15],inactive
same,AC50,[20],100 µM (active)
O=C(NCNC(=O)NC1C(=O)NC(=O)N1CO)NC1C(=O)NC(=O)N1CO (configuration not stated),outcome,[6],inactive
same,outcome,[7],inactive
same,outcome,[8],inactive
same,outcome,[12],inactive
same,AC50,[1],50 µM (active)
same,outcome,[2],inactive
same,AC50,[3],50 µM (active)
same,outcome,[4],inactive
CN(C)CCC#N,AC50,[16],9.19 µM (active)
O=C(O)CCl,outcome,[20],inactive
CC=Cc1ccc2c(c1)OCO2,AC50,[16],5.42 µM (active)
Nc1ccccc1,outcome,[15],inactive
same,outcome,[20],inactive
COCC(=O)N(c1c(C)cccc1C)N1CCOC1=O,outcome,[14],inactive
c1cc(OCC2CO2)ccc1Cc1ccc(OCC2CO2)cc1 (configuration not stated),outcome,[17],inactive
same,outcome,[19],inactive
C=CC(=O)OC,outcome,[14],inactive
O=C(CCl)c1ccccc1,outcome,[11],inactive
